The list is not random: actives were taken first. Their share in the collection is about 1.9%.
sEH activator: activators of human soluble epoxide hydrolase; activation, % at 2 µM; P34913; actives 0.04% (n = 91,000); purified human sEH enzymatic activity, activator screen; in the data active means activation above about 37%
Target sequence (P34913 whole entry, looked up): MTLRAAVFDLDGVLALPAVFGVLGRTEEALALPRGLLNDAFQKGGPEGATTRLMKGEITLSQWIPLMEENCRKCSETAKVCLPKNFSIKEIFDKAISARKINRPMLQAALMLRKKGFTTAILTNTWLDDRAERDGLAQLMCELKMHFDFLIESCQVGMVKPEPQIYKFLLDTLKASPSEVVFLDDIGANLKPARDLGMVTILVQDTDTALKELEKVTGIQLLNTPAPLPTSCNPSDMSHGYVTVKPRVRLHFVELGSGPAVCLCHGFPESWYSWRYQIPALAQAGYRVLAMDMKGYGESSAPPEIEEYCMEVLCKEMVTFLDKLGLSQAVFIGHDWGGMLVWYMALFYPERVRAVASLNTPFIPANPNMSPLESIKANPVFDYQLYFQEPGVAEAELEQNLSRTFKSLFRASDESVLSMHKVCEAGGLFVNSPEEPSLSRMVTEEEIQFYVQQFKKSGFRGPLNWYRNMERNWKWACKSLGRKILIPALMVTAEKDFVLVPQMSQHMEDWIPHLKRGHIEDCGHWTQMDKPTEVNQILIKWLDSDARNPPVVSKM
Calb biofilm kill: kills Candida albicans biofilms; C. albicans biofilm + clotrimazole, Alamar Blue; inhibition, % at 6 µM; actives 0.14% (n = 85,000); AID 834;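 active means inhibition above 20%; inactive means inhibition below 20%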;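 further: preformed 24 hr biofilms exposed to compound for 48 hr; 0% = biofilm without compound and 100% = blank killed by clotrimazole plus chlorhexidine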
Measles CPE: protection of cells from measles virus. Measles virus-infected cells, CPE protection, absorbance. protection (pct of control), % at 4 µM. actives 1.5% (n = 140,000); in the data active means protection mostly above about 24%, no sharp cut-off; inactive means mostly below about 26%
cytoskel mod: modifiers of cytoskeleton assembly | HUVEC TNFa F-actin phalloidin imaging, high content | inhibition, % at 2 µM | actives 0.18% (n = 91,000) | AID 836;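 active means inhibition above the batch mean plus 3 SD and confirmed as a hit by visual image inspection, cut at about 30% in these data, passing the limit was not always enough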
sEH inh: soluble epoxide hydrolase (human) inhibition; actives 0.34% (n = 91,000); recombinant human sEH enzymatic activity assay; AID 707; inhibition, % at 2 µM; in the data active means inhibition above about 80%
Active calls of the source: *; · = no result shown.

SMILES	sEH activator	Calb biofilm kill	Measles CPE	cytoskel mod	sEH inh
COc1cccc(C(=O)CSc2nnc(CNc3nc(-c4ccccc4)cs3)n2C)c1	-2	9	52*	-2	2
OCCNc1nc2ccccc2n1CCN1CCCCC1	-4	3	47*	9	4
Cn1c(Cn2c(=O)sc3ccccc32)nnc1SCC(=O)NC1CCCCC1	·	21*	13	·	·
CN(C)S(=O)(=O)c1cccn1-c1ncc(C(F)(F)F)cc1Cl	4	0	43*	8	-6
O=C(c1ccccc1)N1CCN(Cc2ccccc2)CC1	-7	8	3	6	10
COc1cc(C(=O)CCN2CCC(c3ccccc3)C2)cc(OC)c1OC (stereo unspecified)	·	·	22	·	·
O=C(COc1ccc(F)cc1)NCC1CCCO1 (stereo unspecified)	9	10	43*	-1	-6
S=C(Nc1ccccc1)Nc1nc2ccccc2n1CCOc1ccccc1	-3	·	26*	12	3
O=C(c1ccc(Cl)cc1)N1CCCCC(Sc2nnc(-c3ccc4c(c3)OCO4)o2)C1=O (stereo unspecified)	·	4	39*	·	·
COc1ccccc1C(=O)N(NC(=O)Oc1ccccc1)C(C)(C)C	·	·	4	·	·
Cc1cc(C)c(NC(=O)c2cc3c(nc4sccn43)s2)c(C)c1	1	-4	28*	·	1
Cc1ccc(C)c(C(=O)c2c(C)nc3sccn23)c1	14	8	2	5	-14
CN(CCOC(=O)c1ccco1)Cc1ccccc1	4	70*	6	3	-7
Clc1ccc(-n2nnnc2-c2ccccc2)cc1	·	6	52*	·	·
COc1ccc(NC2C=CS(=O)(=O)C2)c(OC)c1 (stereo unspecified)	-2	24*	8	·	4
CCOC(=O)c1cc(NC(=O)N(CC)CC)c(C)nc1C	-6	8	18	11	3
Cn1c(CNS(=O)(=O)c2ccc(F)cc2)n[nH]c1=S	1	·	43*	4	-1
CC1CC(C)CN(c2ncc3c(n2)CC(c2ccccc2)CC3=O)C1 (stereo unspecified)	8	8	42*	-7	-9
COc1cccc(N=c2oc3ccccc3cc2-c2nc3ccccc3[nH]2)c1	0	·	12	-2	2
C#CCOc1ccc(Br)cc1/C=N/O	-1	7	7	-7	2
Cc1ccc(SCCC(=O)NCCSCc2ccccc2C)cc1	-83	·	6	11	83*
Cn1c(SCC(=O)Nc2ccc(NC(=O)c3cccs3)cc2)nnc1-c1ccncc1	0	8	8	-3	-2
C/C(=N\NC(=O)c1cccc(S(=O)(=O)Nc2ccccc2Cl)c1)c1ccc(-n2ccnc2)cc1	-87	·	2	11	87*
C=C(C(=O)c1ccccc1)C(C)C(=C)C(=O)c1ccccc1	·	·	0	·	·
NC(=O)Cn1c(S(=O)(=O)Cc2ccccc2)nc2ccccc21	-14	8	·	3	16
SMILES	sEH activator	Calb biofilm kill	Measles CPE	cytoskel mod	sEH inh
O=C(CSc1cccc[n+]1[O-])Nc1cc(S(=O)(=O)N2CCOCC2)ccc1Cl	·	·	5	·	·
CCN(CC)S(=O)(=O)c1ccc(Cl)c(C(=O)Oc2cccc(-c3cnc4ccccc4n3)c2)c1	-8	·	31*	-7	10
CC(C)n1c(O)c(N=NC(=O)Cn2ccc(C(F)(F)F)n2)c2ccccc21	·	·	11	·	·
CCc1cc(C(=O)OC)c(NC(=O)CC2NCCNC2=O)s1 (stereo unspecified)	-9	7	1	-2	11
O=C(Nc1ccc(OC(F)F)c(Cl)c1)Nc1ccc2c(c1)OCO2	-79	7	41*	13	78
COCCCNC(=O)c1ccc([N+](=O)[O-])c(Cl)c1	·	·	36*	·	·
CCc1nc(Nc2ccncc2)c2oc3ccccc3c2n1	10	11	3	-20	-13
COc1ccccc1NC(=O)c1ccc(NC(=O)COC(=O)C2CCCCC2)cc1	·	·	49*	·	·
O=C(COc1ccccc1)NCC1CCCO1 (stereo unspecified)	11	-3	4	-5	-11
O=C(Nc1cccc(F)c1)NC1CC2CCCC(C1)N2C1CC1 (stereo unspecified)	-84	13	5	3	84*
O=C(Cc1ccccc1)Nc1nc(-c2cccs2)cs1	·	7	62*	-11	·
O=C1CC(N2CCN(c3ccccc3)CC2)C(=O)N1CCc1ccccc1 (stereo unspecified)	·	5	40*	·	·
O=C(N/N=C\c1c(O)ccc2ccccc12)c1ccc(Cn2cccn2)o1	·	·	1	·	·
COCCn1c(COc2ccc(C)cc2)nc2ccccc21	6	6	6	16	-4
CCc1ccc(OCC(=O)NC(NC(=S)Nc2ccccc2OC)C(Cl)(Cl)Cl)cc1 (stereo unspecified)	·	·	43*	·	·
Cc1ccc(C)c(N2CCN(c3ncnc4c3cnn4-c3ccccc3)CC2)c1	14	-3	51*	-18	-12
CCOC(=O)N1CCN(C(=O)CSc2nc3c(cnn3-c3ccc(Cl)cc3)c(=O)[nH]2)CC1	·	20*	3	·	·
O=C(Nc1ccccc1SCC1CSc2nc3ccccc3c(=O)n21)c1ccccc1 (stereo unspecified)	-2	·	4	22	4
Cn1c(=O)c2ncn(CC(=O)Nc3cccc(-c4nc5ccccc5s4)c3)c2n(C)c1=O	0	·	4	10	3
C=C(C)c1cccc(C(C)(C)NC(=O)Nc2ccccc2OCC)c1	·	·	32	·	·
CCSc1nnc(-c2ccc(Cl)cc2Cl)o1	-3	2	3	-1	2
COc1ccc(OC)c(NC(=O)CSc2nnc(N)s2)c1	-9	9	18	-12	14
CC1CCN(S(=O)(=O)c2cn(CC(=O)N3CCN(C)CC3)c(=O)c3ccccc23)CC1	11	10	10	12	-16
CCc1ccc(-c2nc(CN3CCC(C(=O)NCCN(CC)c4ccccc4)CC3)c(C)o2)cc1	-48	-3	·	59	49
Cn1c(-c2cccc(OCc3ccccc3)c2)nc2c1c(=O)[nH]c(=O)n2Cc1ccccc1	-7	·	1	10	5
SMILES	sEH activator	Calb biofilm kill	Measles CPE	cytoskel mod	sEH inh
O=C(CSc1ccc(Cl)cc1)NCC1CCCO1 (stereo unspecified)	9	65*	5	-2	-12
O=C(NN=C1CCN(Cc2ccccc2)CC1)C(O)c1ccccc1 (stereo unspecified)	·	·	5	·	·
Cc1ccc(NCc2nc3ccccc3n2CCOc2ccccc2)cc1	·	·	2	·	·
CCOCCn1c(COc2ccc(C)cc2)nc2ccccc21	·	·	29*	·	·
Cc1ccc(S(=O)(=O)Oc2ccc3c(c2)O/C(=C\c2cccnc2)C3=O)cc1	3	0	33*	·	-5
CCC(C)NC(=O)Cn1nc([N+](=O)[O-])c(Cl)c1C (stereo unspecified)	10	·	19	-28	-7
Cc1nc(SCC(=O)N2CC(C)OC(C)C2)nc(C)c1C (stereo unspecified)	4	7	26*	4	-3
O=C(O)C1CCCN1C(=O)Nc1ccc(Cl)cc1 (stereo unspecified)	·	·	26*	·	·
O=C(Nc1ccc(N2CCOCC2)c(Cl)c1)c1ccccc1F	-3	6	18	6	1
COc1ccccc1-n1c(SCC(=O)Nc2cccc(C)c2)nc2c(c1=O)SCC2	·	5	47*	5	·

Source: PubChem (several laboratories)
